Screening results: PubChem BioAssay, National Center for Advancing Translational Sciences (NCATS)
Most compounds without a hit are left out; they make up all but 7% or so of the library.
IL-1B inflam inh: qHTS for Inhibitors of Inflammasome Signaling: IL-1-beta AlphaLISA Primary Screen; THP-1 LPS/ATP IL-1B secretion, AlphaLISA, 16 h; active compounds read low; activity change, % at 57.5 µM; actives 4.7% (n = 360,000); AID 743279, 2014; in the data active = activity change below about -50%; inconclusive = mostly about -30% to -49%
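THP-1 cells pretreated 1 hr with compounds (up to 57.5 uM final), then stimulated with LPS (250 ng/mL final) plus ATP (1.25 mM final); secreted IL-1B measured by AlphaLISA after 16 hr, decreased signal indicating inhibition.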
Integrin act MD: qHTS for Activators of Integrin-Mediated Alleviation for Muscular Dystrophy | alpha7betagal myoblasts, beta-gal FDG fluorescence, 48 h | Potency, µM (titrated, usually from 38.3 µM), most hits filed as activators | actives 0.064% (n = 350,000) | AID 624291, 2012; note: nearly all actives have a fitted effect of over 60% in size
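Alpha7betagal+/- myoblasts (passage 13) were plated 16-24 hr, then exposed to compounds (1:260 dilution of DMSO stock) for 48 hours at 37C. After MPER lysis, β-galactosidase reporter activity was read as FDG fluorescence (ex 480/em 540) after 30 minutes.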
D3 antag: qHTS of D3 Dopamine Receptor Antagonist: qHTS | D3R cells, DiscoveRx beta-arrestin luminescence, antagonist mode; active compounds read low | max response, negative = inhibition, % | actives 2.5% (n = 360,000) | AID 652054, 2013; in the data active = max response below about -50%; inconclusive = no clear call, values can overlap the other calls
Target sequence (P35462 whole entry, looked up): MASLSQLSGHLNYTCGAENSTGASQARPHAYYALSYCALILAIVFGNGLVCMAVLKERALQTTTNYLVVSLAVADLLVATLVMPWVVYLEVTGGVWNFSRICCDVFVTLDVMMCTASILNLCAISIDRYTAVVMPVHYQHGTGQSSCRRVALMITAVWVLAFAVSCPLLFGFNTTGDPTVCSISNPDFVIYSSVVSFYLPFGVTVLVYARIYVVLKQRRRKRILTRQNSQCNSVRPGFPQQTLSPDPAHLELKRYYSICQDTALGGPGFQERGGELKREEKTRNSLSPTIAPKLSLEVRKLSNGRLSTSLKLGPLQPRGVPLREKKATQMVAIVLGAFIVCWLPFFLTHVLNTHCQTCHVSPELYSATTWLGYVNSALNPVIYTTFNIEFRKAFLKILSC
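Cells expressing the human receptor were seeded at 1500 cells/well, incubated overnight at 37 degrees C in 5% CO2, then exposed to library compounds with dopamine controls for 90 minutes at 37 degrees C before luminescent detection.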
S2 tox: Viability Counterscreen for Primary qHTS for Inhibitors of ATXN expression | Potency, µM (top dose mostly 56.7 µM), most hits filed as cytotoxic | actives 0.49% (n = 400,000) | S2 cells (HEK-293 line with an ATXN2-luciferase reporter) viability, CellTiter-Fluor protease fluorescence, 24 h; note: nearly all actives have a fitted effect of over 40% in size
DRD3 agonist: qHTS of D3 Dopamine Receptor Agonist: qHTS; D(3) dopamine receptor (Homo sapiens), P35462; D3R DiscoveRx beta-arrestin cells, luminescence, 90 min; max activation, %; actives 0.58% (n = 410,000); AID 652048, 2013; in the data active = max activation above about 30%
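Cells at 1500/well, incubated overnight, then treated with pinned compounds (dopamine as control) for 90 min at 37 degrees C. DiscoveRx reagent added for 30 - 60 minutes at room temperature; luminescence read.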
ATXN2 expr inh: Primary qHTS for Inhibitors of ATXN expression; AID 1745845, 2022; HEK-293 ATXN2-luciferase reporter, luminescence, 24 h; Potency, µM (titrated, usually from 57 µM), usual class: inhibitors; actives 0.72% (n = 360,000); note: nearly all actives have a fitted effect of over 55% in size
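ATXN2-luciferase reporter cells (luciferase flanked by upstream and downstream ATXN2 gene portions) were treated 24 h at 37 °C with compounds at up to 57 uM. SteadyGlo luminescence gave expression; GF-AFC fluorescence gave viability.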
A number is an active result; – = inactive; ? = inconclusive; · = no result given; ! = a repeat was not active; [ ] = another dose, or the depositor's remark. Unless noted, calls come from the whole dose curve; as a rule, active = well fitted curve in the direction sought with a large enough effect; inconclusive = small, poorly fitted or top-dose-only effect, or another doubt; inactive = no such curve, though single readings can be large; an effect the other way counts as inactive or inconclusive.

SMILES	IL-1B inflam inh	Integrin act MD	D3 antag	S2 tox	DRD3 agonist	ATXN2 expr inh
CC(=O)N(CCN(C(C)=O)c1ccccc1)c1ccccc1	–	–	–	–	–	–
CCC(CO)[n+]1c(C)cc(/C=C2\Sc3ccccc3N2Cc2ccccc2)cc1C (stereo not given)	-104	–	–	?	–	?
O=C(Nc1ccc(Cn2cccn2)cc1)c1ccc(COc2ccccc2Br)cc1	-60.1	–	–	?	–	–
CCCCNC(=S)N1CCN(c2ccccc2Cl)CC1	-58	–	–	–	–	–
COc1ccc(CN2CCN(c3ccccn3)CC2)c(OC)c1C	–	–	-56!	–	–	–
Cc1cc(=O)[nH]c2c1cnn2Cc1ccccc1	–	–	–	–	–	–
CCc1ccccc1NC(=O)COCc1cc(-c2ccco2)on1	·	·	·	·	–	·
CCCN(CC(=O)Nc1ccccc1C)C(=O)c1ccc(-c2ccccc2)cc1	?	–	–	?	–	–
c1cnc2ccc(C(c3nnnn3C3CCCC3)N3CCN(c4nc5ccccc5s4)CC3)cc2c1 (stereo not given)	-53.0	–	–	?	–	–
COc1cc(CC(=O)OCC(=O)Nc2sccc2C(N)=O)cc(OC)c1OC	–	–	–	–	32.2	–
COc1ccc(NC(=S)N(CCCN2CCN(C)CC2)Cc2cccs2)cc1	–	–	–	–	–	–
CC(C)C[C@H](N)c1cn([C@@H](CCCCN)C(=O)N2CCNCC2)nn1	?	–	–	?	–	1.58µM
CCCCCC(=O)N1C[C@@H](n2cc(-c3ccc(F)cc3)nn2)[C@H](O)C[C@@H]1c1ccc(Cl)cc1	-56	–	–	·	–	?
CC(C)(C)OC(=O)NCCCC[C@H](NC(=O)c1nc[nH]c1C(=O)N1CCN(c2ccccc2)CC1)C(=O)OC(C)(C)C	-55.4	–	–	?	–	–
CCc1cccc(CC)c1NC1=NS(=O)(=O)c2ccccc21	·	·	·	–	–	–
COc1ccc(C(CNc2nc(-c3cccnc3)nc3ccccc23)N(C)C)cc1 (stereo not given)	-82	–	?	?	–	?
C[C@H](CO)N1C[C@H](C)[C@@H](CN(C)C(=O)Nc2ccc(C(F)(F)F)cc2)Oc2c(NC(=O)CCC(F)(F)F)cccc2C1=O	-66	–	–	?	–	–
CCOC(=O)[C@]12CCCC=C1N(Cc1cccc3ccccc13)C(=O)[C@H](CC(=O)NCc1ccc(C)o1)C2	–	·	–	?	–	?
CCCCCNCC(=O)Nc1cccc(C(=O)Nc2cccc(C(F)(F)F)c2)c1	-101	–	–	·	–	?
CC(C)CN(C(=O)CCNC(=O)c1ccc(Cl)cc1)C1CCS(=O)(=O)C1 (stereo not given)	–	–	–	28µM	–	?
S=C(Nc1ccccc1)Nc1nc2ccccc2n1CCOc1ccccc1	-106	–	–	–	–	?
CC[C@]12c3[nH]c4cc(CCC(=O)N(C)C)ccc4c3CCN1C(=O)[C@@H](CC(=O)NCCCn1ccnc1)C[C@@H]2C(=O)N1CCN(C(=O)c2ccco2)CC1	–	–	–	–	–	–
CCN1CCC(N(Cc2ccc3c(c2)OCO3)C(=O)Nc2ccc(Br)c(C)c2)CC1	·	·	·	?	–	25µM
Cn1nc(C(C)(C)C)c(NC(=O)c2ccc(F)cc2)c1C(C)(C)C	–	–	–	?	–	–
COc1cc(CN(C(=O)c2cccs2)C2CCS(=O)(=O)C2)cc(OC)c1OC (stereo not given)	–	–	–	–	–	–
SMILES	IL-1B inflam inh	Integrin act MD	D3 antag	S2 tox	DRD3 agonist	ATXN2 expr inh
CC1(C)CC(=O)C2=C(C1)NC(SCC(=O)Nc1ccccc1)=C(C#N)C2c1ccco1 (stereo not given)	?	–	–	–	–	–
COCCCNC(=O)CCn1c(=O)c2ccccc2n(CC(=O)Nc2c(C)cc(C)cc2C)c1=O	·	·	·	–	–	–
Cc1ccc2[nH]c(=O)c(CN(CCCN3CCOCC3)Cc3nnnn3C3CCCC3)cc2c1	–	–	–	–	–	–
c1ccc(OCCOc2ncnc3ccccc23)cc1	–	–	–	–	–	–
CCOCCOC(=O)NCCCCCCNC(=O)OCCOCC	?	–	–	–	–	·
O=C(O)c1ccc(NC(=O)c2cn(-c3ccccc3)nc2-c2cccc(Cl)c2)cc1	–	–	–	?	36	–
Cc1onc(-c2ccccc2Cl)c1C(=O)N1CCOC12CCN(c1cccc(F)n1)CC2	–	–	–	–	–	–
C#CCOCCOCCOCCNc1nc(N2CCN(C(=O)Cn3cc(CCCN=C(N)N)nn3)CC2)nc(N2CCN(C(=O)[C@H]([C@@H](C)CC)n3cc(CCCCN)nn3)CC2)n1	–	–	–	–	–	–
COC(=O)c1[nH]c2cccc(OC)c2c1NC(=O)CCN1CCC(C)CC1	–	–	-77	–	–	–
FC(F)(F)c1cccc(NC(=S)N2CCN(c3ccccn3)CC2)c1	–	–	-106.3	–	–	–
COC(=O)c1ccc(C(=O)OC)c(NC(=O)c2c(-c3ccccc3)noc2C)c1	·	·	·	–	–	–
COC(=O)[C@@]12C[C@@H](CC(=O)NCC3CCCCC3)C(=O)N(CCc3ccc(OC)c(OC)c3)C1=CCC(C)(C)C2	?	·	–	·	–	·
Cn1c(Sc2ccc(Br)cc2)c(C=O)c2ccccc21	-81	–	–	–	–	–
CC1(C)Oc2ccc3ccc(=O)oc3c2/C(=C/Nc2cccc(O)c2)C1=O	-83.6	–	–	?	–	–
COC(=O)C1=C(C)N(Cc2ccccc2)C(=NCCc2cccnc2)N[C@H]1c1ccccc1	-58.3	–	–	?	–	?
CCn1cc(CNC(=O)CCc2nnc(CCC3CCCCC3)o2)cn1	–	–	–	–	–	·
O=C(CC1N=C2c3ccccc3N=C(SCC(=O)Nc3ccc(F)cc3)N2C1=O)NCc1ccc2c(c1)OCO2 (stereo not given)	·	·	·	?	–	–
CCOc1ccc2[nH]cc(C(=O)NCCc3ccccc3)c(=O)c2c1	-54	–	–	–	–	?
Nc1ccccc1C(=O)N1CCc2ccccc21	–	–	–	–	–	–
O=C(Nc1ccc(OC(F)F)cc1)c1ncc(Cl)c(Cl)c1Cl	-158	–	–	–	–	·
